aSyn 5UTR act: Activators via SNCA 5'UTR binding, MLPCN; alpha-synuclein 5'UTR reporter, activators screen; activity score, % (tested at 7.5 µM), hits read low; 7.1% of 300,000 active; in the data active = activity score below about -60%
Numbers without * were called inactive. Only a sample is shown.

SMILES	aSyn 5UTR act
CCOc1ccccc1N1CCN(C(=O)c2cn(CC3CCCCC3)nn2)CC1	-83.8*
CCCC(=O)Nc1ccc(C(=O)N/N=C/c2ccc([N+](=O)[O-])o2)cc1	111.1
COc1cccc(CNc2nc3ccccc3n2C)c1O	-93.7*
Cc1ccc(C(=O)Nc2nc(C)c(C)s2)o1	-114.2*
COc1ccc(-c2nc3cccc(C)n3c2NCC2CCCO2)cc1O (stereo not drawn)	-99.4*
C/C(=N/NC(=O)OC(C)(C)C)c1ccco1	-85.8*
Cc1ccc(/C=N/NC(=O)NC23CC4CC(CC(C4)C2)C3)o1	-83.4*
CCCC(=O)N1CCN(c2ccc(NC(=O)c3ccc([N+](=O)[O-])o3)cc2Cl)CC1	-118.0*
CCc1cc(C=NC2CCCCC2)c(O)s1	-174.5*
COc1ccc(NC(=O)c2ccc3ccccc3n2)cc1S(=O)(=O)N1CCCCC1	-122.2*
O=C(Oc1cccc(/C=N/NC(=O)c2ccccn2)c1)c1ccc([N+](=O)[O-])cc1	-100.0*
CCN(CC)c1cc(C)c2cc(NC(=O)c3ccccc3OC)ccc2n1	-75.1*
CCc1ccc(Nc2n[n+](-c3ccccc3)c(-c3ccc(OCc4ccccc4)cc3)s2)cc1	-61.8*
Cc1cccnc1NC(=O)NC(=O)c1ccc(C(C)(C)C)s1	-169.5*
CC(C)c1ccc2c(c1)C(c1ccc(N3CCOCC3)cc1)=NNC(c1cccs1)=N2	-103.5*
Cc1ccc(-c2nc3ccccc3s2)cc1NC(=S)NC(=O)c1cccc2ccccc12	-97.3*
COc1cc2c(cc1NC(=O)c1ccco1)CCCC2	-278.5*
Cc1sc(NC(=O)c2cccs2)nc1-c1ccccc1	-199.2*
COc1ccc2[nH]c3c(NCCCOC(C)C)ncnc3c2c1	-138.5*
CCCc1ccc(-c2cc(C(=O)N/N=C/c3ccc([N+](=O)[O-])o3)c3ccccc3n2)cc1	-74.7*
O=C(O)CCSc1ncnc2sc(-c3ccccc3)cc12	88.2
COc1ccccc1C(=O)N/N=C/c1ccc(Cl)s1	-179.0*
O=C1c2ccccc2NC(c2ccco2)N1/N=C/c1ccco1 (stereo not drawn)	-92.4*
CCN(CC)c1ccc(NC(=S)NC(=O)c2ccco2)cc1	-213.8*
CCOc1ccccc1C1N=C(c2ccc(OC)cc2)CC(c2ccccc2O)N1 (stereo not drawn)	-233.8*
SMILES	aSyn 5UTR act
CN(C)c1ccc(N=C/C=C2/N(C)c3ccccc3C2(C)C)cc1	-83.6*
Nc1ccc2c(c1Cl)C(=O)c1ccc(N)c(Cl)c1C2=O	-88.0*
Cc1cc(O)ccc1Nc1nc(-c2cccs2)cs1	-101.4*
COc1ccc(SCC(=O)c2cc(C)c(OC(=S)N(C)C)c(C)c2)cc1	-82.3*
Cc1ccc(NC(=O)NC(=O)N(c2ccccc2)S(C)(=O)=O)cc1	-93.0*
Cn1cc(Br)c(C(=O)NNC(=O)c2ccc(Cl)cc2)n1	-94.1*
CN1N=C(C(=O)N2CCc3c([nH]c4ccccc34)C2c2ccccc2Cl)CCC1=O (stereo not drawn)	-69.0*
CC(=O)N1N=C(c2ccccc2)CC1c1cn(C)c2ccccc12 (stereo not drawn)	-117.5*
Nc1ccc(N=Nc2ccccc2O)c(N)c1	-136.1*
Cc1cc(N2CCN(C(=O)c3ccco3)CC2)n2ncc(-c3ccccc3)c2n1	-78.5*
CN(C)c1oc(-c2ccc(OCc3ccccc3)cc2)nc1C#N	-109.2*
CSc1cccc(CNC(=O)C2CCC(=O)N(Cc3cccc(C(F)(F)F)c3)C2)c1 (stereo not drawn)	-72.6*
O=C(CC1C(=O)NCCN1Cc1ccc(F)cc1Cl)NCc1ccon1 (stereo not drawn)	-68.1*
O=C(/C=C/Nc1ccc(F)c(F)c1)c1ccc(Br)cc1	-191.7*
C=CCSc1cc(C)nc2c(-c3ccccc3)cnn12	-74.3*
OCCc1ccc(-c2ccc(Cl)cc2)o1	-65.1*
COc1cccc(NC(=O)Nc2ccc3c(c2)CCC3)c1	-130.3*
COc1ccc(NC(=O)N2CCCCC2)cc1	-65.5*
CSc1cccc(NC(=O)c2ccco2)c1	-75.1*
N#C/C(=C\C=C\c1ccccc1)C(=O)NCc1cccnc1	-70.4*
Cc1cc(/C=N/Nc2ccc([N+](=O)[O-])cn2)c(C)n1-c1ccccc1	-136.6*
COc1cccc(COc2ccc3c(C)c(Cc4ccccc4)c(=O)oc3c2)c1	-66.9*
O=C(Nc1ccc2c(c1)OCO2)Nc1ccccc1F	-135.9*
Cc1ccc(C(=O)NC(C#N)=C(Cl)Cl)cc1	-191.3*
CCOc1ccc(C(=O)Nc2cccc([N+](=O)[O-])c2)cc1Br	-137.8*
SMILES	aSyn 5UTR act
Cc1c(NC(=S)Nc2ccccc2C(F)(F)F)cccc1[N+](=O)[O-]	-65.5*
Nc1ccccc1C#Cc1ccc([N+](=O)[O-])cc1	-261.6*
Cc1nc2cc(NC(=O)NCCC3=CCCCC3)ccc2o1	-151.4*
Cc1cc(C(=O)OCC(=O)NCc2ccco2)c(C)n1-c1ccc(F)cc1	80.4
CCCOc1ccc(-c2nnc(-c3ccncc3)o2)cc1	-80.4*
O=[N+]([O-])c1cc(/C=N/N2CCCCC2)ccc1Cl	-89.4*
O=C(Nc1ccc(Cl)cc1)Nc1ccc(Br)cn1	-103.4*
COc1ccc(-c2csc(C)n2)cc1	-100.2*
CCOCc1nnc(NC(=O)c2ccc(OC)cc2)s1	-72.7*
CN(C)S(=O)(=O)Oc1cccc(C(=O)Nc2cccc(Cl)c2)c1	-169.5*
CCn1c(SCc2ccccc2Cl)nc2ccccc21	-96.9*
CC(C)(C)c1ccc(C(=O)Nc2cccc3c(=O)[nH][nH]c(=O)c23)cc1	-68.1*
CCCOC1CCCN(C(=O)CCc2nnc(-c3ccc4c(c3)OCO4)o2)C1 (stereo not drawn)	-73.4*
O=C(Nc1ccc(F)cc1)Nc1ccc2ccccc2n1	-105.6*
COc1cc2c(cc1NC(=O)C(C)Sc1ccc(C)cc1)oc1ccccc12 (stereo not drawn)	-108.7*
O=C(NC1CCCCCC1)c1cc2c(=O)n3ccccc3nc2s1	-84.8*
COc1ccccc1NC(=S)NNC(=O)c1ccc(O)cc1	-105.9*
O=C(O)c1cc(NN=C2CCN(Cc3ccccc3)CC2)ccc1Cl	-201.9*
COc1ccc(/C=N/N=C2/SCC(=O)N2Cc2ccccc2)cc1	-170.4*
CC(=O)c1ccc(NC(=O)C(C)Sc2nnc(C3CCCCC3)o2)cc1 (stereo not drawn)	-127.9*
Cc1cc(SCC(=O)c2cc3ccccc3o2)nc2ccccc12	-73.2*
COc1ccc(Nc2nc(-c3ccc4c(c3)NC(=O)CO4)cs2)cc1	-109.6*
Cc1ccn2c(c1)nc(=S)n2C(=O)c1ccccc1	-99.8*
CCOC(=O)c1sc(NC(=O)CSc2nccn2C)nc1C	-111.9*
O=C(CSc1nccn1-c1ccccc1)c1ccc(Cl)cc1	-111.4*
SMILES	aSyn 5UTR act
CCN(CC)C(NC(=O)c1ccccc1)C(=O)c1ccccc1 (stereo not drawn)	-68.9*
Cc1cccc(NC(=O)CCCc2ccccc2)c1	-171.7*
c1ccc(-n2ncc3c(NCc4cccs4)ncnc32)cc1	-161.6*
Nc1nnc(COc2ccc(Br)cc2Br)s1	-97.9*
CC(=O)N(c1ccccc1)c1nnc(-c2cnc(C)cn2)s1	-82.5*
CC1CCC2(CC1)NC(=O)N(NC(=O)CCl)C2=O (stereo not drawn)	-77.1*
C/C(=N\NC(=O)C(C)Oc1ccc([N+](=O)[O-])cc1)c1ccccn1 (stereo not drawn)	72.3
O=[N+]([O-])c1ccc2cn(-c3ccccc3)nc2c1	-200.0*
COc1ccc(CCn2nc(C)c([N+](=O)[O-])c2C)cc1	-101.0*

Bioassay records: PubChem BioAssay, Broad Institute
